Each structure is given as a SMILES string. Records with an inconclusive call do not appear. A call without a number means that no potency is given here. Active and inactive are the calls of the source. Calls follow the shape of the dose curve; as a rule, active = well fitted inhibition curve with a large enough effect; inconclusive = small, poorly fitted or top-dose-only effect; inactive = flat fitted curve, though single readings scatter.

This experiment deals with CP185. Briefly: qHTS profiling for inhibitors of Plasmodium falciparum proliferation (AID 504749). Also: nearly all actives have a fitted effect of over 60% in size. The conditions noted are these: P. falciparum in erythrocytes, SYBR Green DNA, 72 h; series mostly up to 28.7 µM. Summed up:
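Fluorescence of SYBR Green-bound parasite DNA, read at 485/535 nm, served as the growth measure. Infected erythrocytes were cultured with compound 72 h; artemisinin (0.29 uM) and DMSO wells defined the normalization range.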
(In general: Quantitative high-throughput screening tests each substance at several concentrations.)
In the case of `CCN(CC)C(=O)c1cccnc1`, the Potency result was “inactive”.

Turning to `CNC(=O)C[C@@H](N)C(=O)N[C@@H](C(=O)N[C@@H]1C(=O)N2[C@@H]1SC(C)(C)[C@@H]2C(=O)O)c1ccc(O)cc1`, the Potency entry was “inactive”.

Regarding `CCCCCCCCCCCCCCCCCC(=O)OCC(C)O` (stereo not drawn), the Potency result is “inactive”.

On to `NC(=S)NS(=O)(=O)c1ccc(N)cc1`, for which the Potency entry was “inactive”.

On to `N=C(N)n1cccn1`, for which the Potency result is “inactive”.

`Nc1ncnc2c1ncn2CCOCP(=O)(O)O`: the Potency result is “inactive”.

With `CCC(C(=O)NC(N)=O)c1ccccc1` (stereo not drawn), the Potency result was “inactive”.

`CC(C)CCC[C@@H](C)[C@H]1CC[C@H]2[C@@H]3CC=C4C[C@@H](O)CC[C@]4(C)[C@H]3CC[C@]12C`: the Potency entry is “inactive”.

For the compound `CC1=CCC2CC1C2(C)C` (stereo not drawn), the Potency result was “inactive”.

`NC(N)=O`: the Potency entry was “inactive”.

Take `Cc1ncc(C[n+]2csc(CCOP(=O)(O)OP(=O)(O)O)c2C)c(N)n1`: the Potency entry is “inactive”.

`Nc1nc(=O)n([C@@H]2CS[C@H](CO)O2)cc1F`: the Potency result is “inactive”.

As to `CCOC(=O)[C@@H](N)CS`, the Potency result is “inactive”.

In the case of `OCC(O)CO`, the Potency result was “inactive”.

Consider `O=C1c2ccccc2C(=O)C1c1ccc(F)cc1`, for which the Potency result was “inactive”.

With `O=C(O)COc1ccccc1/C=N/NC(=O)c1ccncc1`, the Potency entry is “inactive”.

With `Cc1cccc(C)c1NC(=O)C1CCCCN1C` (stereo not drawn), the Potency result was “inactive”.

Take `CCC(C)[C@@H](N)C(=O)O` (stereo partly drawn): the Potency entry was “inactive”.

With `CC(C)(Oc1ccc(C2CCCc3ccccc32)cc1)C(=O)O` (stereo not drawn), the Potency entry is “inactive”.

For `CC(CC=O)CCCC(C)(C)O` (stereo not drawn), the Potency result was “inactive”.

Take `S=C1SCN(Cc2ccccc2)CN1Cc1ccccc1`: the Potency entry was “inactive”.

On to `CC(C)Cc1ccc([C@@H](C)C(=O)NS(C)(=O)=O)cc1`, for which the Potency entry is “inactive”.

As for `COc1cc2c(cc1OC)[C@@H](Cc1cc(OC)c(OC)c(OC)c1)[N+](C)(CCCOC(=O)CC/C=C/CCC(=O)OCCC[N+]1(C)CCc3cc(OC)c(OC)cc3[C@H]1Cc1cc(OC)c(OC)c(OC)c1)CC2` (stereo partly drawn), the Potency entry was “inactive”.

(Values after PubChem BioAssay (NCATS).)
